Assay results: PubChem BioAssay (NCATS)
Several values for one entry are separate records, joined by “and”; a condition that tells them apart may be missing. Equal entries are not always repeated. Records with an inconclusive call do not appear. Entries that show only a call come without a potency. Values without a mark were called inactive. Activity calls are given as the source filed them. Calls follow the shape of the dose curve; as a rule, active = well fitted curve in the direction sought with a large enough effect; inconclusive = small, poorly fitted or top-dose-only effect, or another doubt; inactive = no such curve, though single readings can be large; an effect the other way counts as inactive or inconclusive.

Key:
Tov-21-G = test: Primary qHTS to identify gynecologic anti-cancer compounds using libraries of approved drugs and bioactive compounds (AID 1345084); settings: Gynecologic cancer cell panel viability, ATPlite luminescence, 48 h; series mostly up to 57.5 µM; also: nearly all actives have a fitted effect of over 55% in size
Summary of the method: (§1)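 Cell viability after 48 h drug treatment, ATPlite luminescence readout; five doses.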

Tov112D = test: as above; settings: Gynecologic cancer cell panel viability, ATPlite luminescence, 48 h; series mostly up to 57.5 µM
Summary of the method: as §1

[1] = Drug repurposing screens with cells derived from glioblastoma tumor samples (AID 1345199); settings: GBM patient neurospheres viability, ATP luminescence, 48 h; also: nearly all actives have a fitted effect of over 40% in size
Summary of the method: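 Four patient lines of CD133+ GBM neurospheres were screened at several concentrations; hits were retested in those lines plus three slower-growing GBM lines, using 48-hour treatment and ATP-based viability.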

[2] = at 46.1 µM (top of the series), tumour line C
[3] = at 45.9 µM (top of the series), tumour line B
[4] = at 45.9 µM (top of the series), tumour line D
Potency is read from the fitted curve at half-maximal effect.

**Q.** Which Potency (Tov-21-G) does the source give for `O=C(CS)Nc1ccccc1` here?
**A.** Its Potency is “inactive”.

**Q.** What about the Potency (Tov112D) of the same compound?
**A.** The Potency was “inactive”.

**Q.** And the activity, negative = cell killing [1, 2]?
**A.** Its activity, negative = cell killing is -39.6%.

**Q.** And the Potency ([1]; tumour line D)?
**A.** Its Potency is 12.6 µM (active).

**Q.** Which Potency (Tov-21-G) does the source give for `COC(=O)Nc1nc2ccc(C(=O)C3CC3)cc2[nH]1` here?
**A.** The Potency was 1.41 µM (active).

**Q.** And the Potency (Tov112D)?
**A.** The Potency was 1.58 µM (active).

**Q.** For `CNC(=O)c1c(I)c(NC(=O)CCCCC(=O)Nc2c(I)c(C(=O)O)c(I)c(C(=O)NC)c2I)c(I)c(C(=O)O)c1I`, which Potency (Tov-21-G) is on record?
**A.** Its Potency is “inactive”.

**Q.** What about the Potency (Tov112D) of the same compound?
**A.** The Potency was “inactive”.

**Q.** For `COC(=O)C1=C(C)NC(C)=C(C(=O)OCC(C)C)C1c1ccccc1[N+](=O)[O-]` (configuration not stated), which Potency (Tov-21-G) is on record?
**A.** Its Potency is “inactive”.

**Q.** And the Potency (Tov112D)?
**A.** The Potency was “inactive”.

**Q.** And the activity, negative = cell killing [1, 2]?
**A.** Its activity, negative = cell killing is -13.4%.

**Q.** What about the Potency ([1]; tumour line A) of the same compound?
**A.** Its Potency is 10 µM (active).

**Q.** And the Potency ([1]; tumour line D)?
**A.** The Potency was 14.1 µM (active).

**Q.** With `c1ccc(CCNc2nc(-c3ccccc3)cs2)cc1` as the compound, how does the Potency (Tov-21-G) read?
**A.** Its Potency is “inactive”.

**Q.** What about the Potency (Tov112D) of the same compound?
**A.** The Potency was “inactive”.

**Q.** What about the activity, negative = cell killing [1, 3] of the same compound?
**A.** The activity, negative = cell killing was -22.5%.

**Q.** What about the Potency ([1]; tumour line A) of the same compound?
**A.** Its Potency is 14.1 µM (active).

**Q.** With `Fc1ccc2[nH]c(CN3CCN(c4ccccn4)CC3)cc2c1` as the compound, how does the Potency (Tov-21-G) read?
**A.** Its Potency is “inactive”.

**Q.** What about the Potency (Tov112D) of the same compound?
**A.** The Potency was “inactive”.

**Q.** With `CCNc1nc2c(ncn2[C@H]2C[C@H](O)[C@@H](CO)O2)c(=O)[nH]1` as the compound, how does the Potency (Tov-21-G) read?
**A.** The Potency was “inactive”.

**Q.** What about the Potency (Tov112D) of the same compound?
**A.** The Potency was “inactive”.

**Q.** For `C[N+]1(C)[C@@H]2CC(OC(=O)[C@H](CO)c3ccccc3)C[C@H]1[C@@H]1O[C@@H]12` (some centres not stated), which Potency (Tov-21-G) is on record?
**A.** The Potency was “inactive”.

**Q.** What about the Potency (Tov112D) of the same compound?
**A.** Its Potency is “inactive”.

**Q.** For `Cc1c(C(=O)O)c(O)cc2c1C(=O)c1c(O)c([C@@H]3O[C@H](CO)[C@@H](O)[C@H](O)[C@H]3O)c(O)c(O)c1C2=O`, which Potency (Tov-21-G) is on record?
**A.** Its Potency is “inactive”.

**Q.** What about the Potency (Tov112D) of the same compound?
**A.** Its Potency is “inactive”.

**Q.** What about the activity, negative = cell killing [1, 3] of the same compound?
**A.** The activity, negative = cell killing was -25.2%.

**Q.** And the activity, negative = cell killing [1, 4]?
**A.** The activity, negative = cell killing was -27.3%.

**Q.** What about the activity, negative = cell killing [1, 2] of the same compound?
**A.** Its activity, negative = cell killing is 21.4%.

**Q.** What does the source list for `O=[N+]([O-])c1ccc(CNc2nc(NCc3cccc(C(F)(F)F)c3)nc3nc[nH]c23)cc1`?
**A.** Potency (Tov-21-G): inactive; Potency (Tov112D): inactive

**Q.** Which Potency (Tov-21-G) does the source give for `COc1ccc(/C=C/C(=O)Nc2ccccc2C(=O)O)cc1OC` here?
**A.** Its Potency is “inactive”.

**Q.** And the Potency (Tov112D)?
**A.** Its Potency is “inactive”.

**Q.** Which Potency (Tov-21-G) does the source give for `CN1CC(=O)N/C1=N/C(=O)Nc1cccc(Cl)c1` here?
**A.** Its Potency is “inactive”.

**Q.** And the Potency (Tov112D)?
**A.** Its Potency is “inactive”.

**Q.** And the activity, negative = cell killing [1, 3]?
**A.** The activity, negative = cell killing was -4.72% and 3.17%.

**Q.** What about the activity, negative = cell killing [1, 4] of the same compound?
**A.** Its activity, negative = cell killing is -5.4% and -21.8%.

**Q.** What about the activity, negative = cell killing [1, 2] of the same compound?
**A.** The activity, negative = cell killing was -23.8% and 2.92%.

**Q.** With `CCCSc1ccc2nc(NC(=O)OC)[nH]c2c1` as the compound, how does the Potency (Tov-21-G) read?
**A.** Its Potency is 2 µM (active).

**Q.** And the Potency (Tov112D)?
**A.** The Potency was 1.12 µM (active).

**Q.** What does the source list for `CS(=O)(=O)c1ccc(-n2nc(C(F)(F)F)cc2-c2ccc(F)cc2)cc1`?
**A.** Potency (Tov-21-G): inactive; Potency (Tov112D): inactive

**Q.** Which Potency (Tov-21-G) does the source give for `C#CC1(O)CC[C@H]2[C@@H]3CCC4=CCCC[C@@H]4[C@H]3CC[C@@]21C` (some centres not stated) here?
**A.** The Potency was “inactive”.

**Q.** What about the Potency (Tov112D) of the same compound?
**A.** Its Potency is “inactive”.

**Q.** What about the activity, negative = cell killing ([1]; at 20 µM (top of the series), tumour line C) of the same compound?
**A.** Its activity, negative = cell killing is -10.1%.

**Q.** What about the Potency ([1]; tumour line A) of the same compound?
**A.** Its Potency is 11.2 µM (active).

**Q.** With `NC(=O)C(c1ccccc1)(c1ccccc1)[C@@H]1CCN(CCc2ccc3c(c2)CCO3)C1` as the compound, how does the Potency (Tov-21-G) read?
**A.** Its Potency is “inactive”.

**Q.** And the Potency (Tov112D)?
**A.** The Potency was “inactive”.

**Q.** With `CCCCCCCC/C=C/C(=O)O` as the compound, how does the Potency (Tov-21-G) read?
**A.** Its Potency is “inactive”.

**Q.** And the Potency (Tov112D)?
**A.** The Potency was “inactive”.

**Q.** Which results are given for `CCNC(=O)[C@H]1O[C@@H](n2cnc3c(N)nc(NCCc4ccc(CCC(=O)O)cc4)nc32)[C@H](O)[C@@H]1O`?
**A.** Potency (Tov-21-G): inactive; Potency (Tov112D): inactive

**Q.** Which Potency (Tov-21-G) does the source give for `COc1ccnc2c1CCCCC2S(=O)c1nc2ccccc2[nH]1` (configuration not stated) here?
**A.** The Potency was “inactive”.

**Q.** What about the Potency (Tov112D) of the same compound?
**A.** The Potency was “inactive”.

**Q.** For `CC(C)(C)c1nnc(NS(=O)(=O)c2ccc(N)cc2)s1`, which Potency (Tov-21-G) is on record?
**A.** Its Potency is “inactive”.

**Q.** What about the Potency (Tov112D) of the same compound?
**A.** The Potency was “inactive”.

**Q.** With `Cc1nc2ccccc2n1Cc1ccc(Cl)cc1` as the compound, how does the Potency (Tov-21-G) read?
**A.** The Potency was “inactive”.

**Q.** And the Potency (Tov112D)?
**A.** The Potency was “inactive”.

**Q.** Which Potency (Tov-21-G) does the source give for `O=Cc1ccc(O)c(O)c1O` here?
**A.** The Potency was “inactive”.

**Q.** What about the Potency (Tov112D) of the same compound?
**A.** The Potency was “inactive”.

**Q.** For `CCCCN(CC)c1nc(C)nc2c1c(C)cn2-c1c(C)cc(C)cc1C`, which Potency (Tov-21-G) is on record?
**A.** Its Potency is “inactive”.

**Q.** And the Potency (Tov112D)?
**A.** Its Potency is “inactive”.

**Q.** For `CN1[C@@H]2CC[C@H]1CC(OC(c1ccccc1)c1ccccc1)C2` (some centres not stated), which Potency (Tov-21-G) is on record?
**A.** The Potency was “inactive”.

**Q.** What about the Potency (Tov112D) of the same compound?
**A.** Its Potency is “inactive”.

**Q.** What about the activity, negative = cell killing [1, 3] of the same compound?
**A.** The activity, negative = cell killing was -9.62%.

**Q.** What about the Potency ([1]; tumour line A) of the same compound?
**A.** Its Potency is 7.08 µM (active).

**Q.** With `NS(=O)(=O)c1ccc(-n2nc(C(F)(F)F)cc2-c2ccc(Cl)cc2)cc1` as the compound, how does the Potency (Tov-21-G) read?
**A.** Its Potency is “inactive”.

**Q.** And the Potency (Tov112D)?
**A.** Its Potency is “inactive”.

**Q.** What does the source list for `CN1CCN(c2cc3c(nn2)Oc2ccccc2N3C)CC1`?
**A.** Potency (Tov-21-G): inactive; Potency (Tov112D): inactive; activity, negative = cell killing [1, 3]: -7.46%; Potency ([1]; tumour line A): 11.2 µM (active)

**Q.** With `CCCCCCCCCCCCOCCO` as the compound, how does the Potency (Tov-21-G) read?
**A.** The Potency was “inactive”.

**Q.** And the Potency (Tov112D)?
**A.** The Potency was “inactive”.

**Q.** What does the source list for `O=C(O)CC1CC(c2ccccc2)=NO1` (configuration not stated)?
**A.** Potency (Tov-21-G): inactive; Potency (Tov112D): inactive

**Q.** Which Potency (Tov-21-G) does the source give for `O=C(Nc1ccc2c(c1)CCN(Cc1ncn[nH]1)C2)c1ccccc1-c1ccc(C(F)(F)F)cc1` here?
**A.** Its Potency is “inactive”.

**Q.** And the Potency (Tov112D)?
**A.** The Potency was “inactive”.

**Q.** With `CN(CCCOc1ccc(Cc2ccccc2)cc1)CCC(=O)O` as the compound, how does the Potency (Tov-21-G) read?
**A.** Its Potency is “inactive”.

**Q.** What about the Potency (Tov112D) of the same compound?
**A.** The Potency was “inactive”.

**Q.** Which Potency (Tov-21-G) does the source give for `O=C(Nc1ccc2[nH]ncc2c1)C1CCC1` here?
**A.** Its Potency is “inactive”.

**Q.** What about the Potency (Tov112D) of the same compound?
**A.** Its Potency is “inactive”.

**Q.** For `COC(=O)C1=C(C)NC(C)=C(C(=O)OCC(C)=O)C1c1ccccc1[N+](=O)[O-]` (configuration not stated), which Potency (Tov-21-G) is on record?
**A.** Its Potency is “inactive”.

**Q.** What about the Potency (Tov112D) of the same compound?
**A.** Its Potency is “inactive”.

**Q.** Which results are given for `CCCC(=O)OC[C@@H](OC(=O)CCC)[C@@H](OC(=O)CCC)[C@H](Cn1c2nc(=O)[nH]c(=O)c-2nc2cc(C)c(C)cc21)OC(=O)CCC`?
**A.** Potency (Tov-21-G): inactive; Potency (Tov112D): inactive; activity, negative = cell killing [1, 2]: -29.1%; Potency ([1]; tumour line A): 8.91 µM (active); Potency ([1]; tumour line D): 12.6 µM (active)

**Q.** Which Potency (Tov-21-G) does the source give for `O=C(CCN1CCN(CCO)CC1)N1c2ccccc2Sc2ccc(C(F)(F)F)cc21` here?
**A.** The Potency was “inactive”.

**Q.** And the Potency (Tov112D)?
**A.** Its Potency is “inactive”.

**Q.** And the activity, negative = cell killing [1, 3]?
**A.** Its activity, negative = cell killing is -17.6%.

**Q.** What about the Potency ([1]; tumour line A) of the same compound?
**A.** Its Potency is 11.2 µM (active).
